Only some compounds are listed: those with a hit (about 1.1% of all), similar ones and a draw of the others.
NCOA1 inh: SRC1 coactivator transcriptional activity inhibitors, primary screen, cell-based, luminescence. Nuclear receptor coactivator 1 (Homo sapiens), Q15788. AID 588354, 2011. HEK293 GAL4-SRC1 luciferase reporter. inhibition, % at 3.6 µM. hit rate 0.12% among 360,000;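 active = inhibition above the campaign mean plus 3 SD, with each screening campaign given its own cutoff, cut at about 60% in these data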;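 note: 0% = DMSO treated cells and 100% = gossypol at 36 µM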
SRC2 inh: inhibition of GAL4-SRC2 driven luciferase reporter, primary screen, SRC2 inhibitor project, cell-based, luminescence; HEK293 GAL4-SRC2 luciferase reporter; Nuclear receptor coactivator 2 (Homo sapiens), Q15596; inhibition, % at 9 µM; hit rate 0.17% among 370,000; AID 651957, 2012;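 active = inhibition above the mean inhibition of all tested compounds plus 3 SD, set per campaign, cut at about 52% in these data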;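 note: 0% = DMSO treated cells and 100% = cells given Gossypol at 36 µM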
GalR3 antagonist: GalR3 antagonists in HEK293 cells, primary screen, cell-based, fluorescence readout. inhibition, % at 3 µM. AID 651719, 2012. hit rate 0.44% among 360,000. Galanin receptor type 3 (Homo sapiens), O60755. HEK293 GalR3-CNG cAMP membrane potential fluorescence; galR3 body fused to GalR1 C-terminus;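 active = inhibition above the screen-wide average plus 3 SD, cut at about 13% in these data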;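 note: forskolin and galanin both at EC90 stimulate the cells; cAMP rise reported by CNG channel membrane potential dye signal; 0% = forskolin plus galanin with DMSO and 100% = forskolin alone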
Target sequence (O60755 1-299 limits assumed): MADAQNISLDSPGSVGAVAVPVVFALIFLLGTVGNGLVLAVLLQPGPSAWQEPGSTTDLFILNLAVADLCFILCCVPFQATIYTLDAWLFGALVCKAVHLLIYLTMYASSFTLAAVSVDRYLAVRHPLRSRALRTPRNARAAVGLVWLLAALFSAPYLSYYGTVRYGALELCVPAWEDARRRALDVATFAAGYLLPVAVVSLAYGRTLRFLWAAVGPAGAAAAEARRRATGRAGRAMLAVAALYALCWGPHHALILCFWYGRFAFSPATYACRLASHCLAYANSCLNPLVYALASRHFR
NR5A2 inv ag: LRH-1 (NR5A2) inverse agonists, primary screen, cell-based, luminescence, HEK293T, StAR-luciferase reporter; Nuclear receptor subfamily 5 group A member 2 (Homo sapiens), O00482; LRH-1 transfected, 24 h; inhibition, % at 3.6 µM; hit rate 0.13% among 360,000; AID 602396, 2012;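 active = inhibition above the mean inhibition of all tested compounds plus 3 SD, cut at about 73% in these data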;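 note: 0% = DMSO wells and 100% = reporter-only cells lacking LRH-1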
SRC3 inh: SRC3 coactivator transcriptional activity inhibitors, primary screen, cell-based, luminescence; Nuclear receptor coactivator 3 (Homo sapiens), Q9Y6Q9; HEK293 GAL4-SRC3 luciferase reporter; inhibition, % at 3.6 µM; hit rate 0.17% among 360,000; AID 588352, 2011;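 active = inhibition above a per-campaign cutoff, the mean of all compounds plus 3 SD, cut at about 60% in these data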;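 note: 0% = DMSO-treated cells and 100% = gossypol-treated cells at 36 µM; higher means less SRC3-driven luciferase light from the GAL4 reporter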
COUP-TFII inh: NR2F2 transcriptional activity inhibitors, primary screen, cell-based, luciferase reporter, HEK293T, luminescence; COUP transcription factor 2 (Homo sapiens), P24468; HEK293T NGFI-A luciferase reporter; inhibition, % at 8.6 µM; hit rate 0.7% among 370,000; AID 686940, 2013;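 active = inhibition above a per-plate cutoff, mean inhibition of test wells between control levels plus 3 SD, cut at about 38% in these data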;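 note: cells cotransfected with COUP-TFII expression vector driving the NGFI-A reporter; 0% = median of COUP-TF2 test wells and 100% = reporter-only cells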
Target sequence (P24468 whole entry, looked up): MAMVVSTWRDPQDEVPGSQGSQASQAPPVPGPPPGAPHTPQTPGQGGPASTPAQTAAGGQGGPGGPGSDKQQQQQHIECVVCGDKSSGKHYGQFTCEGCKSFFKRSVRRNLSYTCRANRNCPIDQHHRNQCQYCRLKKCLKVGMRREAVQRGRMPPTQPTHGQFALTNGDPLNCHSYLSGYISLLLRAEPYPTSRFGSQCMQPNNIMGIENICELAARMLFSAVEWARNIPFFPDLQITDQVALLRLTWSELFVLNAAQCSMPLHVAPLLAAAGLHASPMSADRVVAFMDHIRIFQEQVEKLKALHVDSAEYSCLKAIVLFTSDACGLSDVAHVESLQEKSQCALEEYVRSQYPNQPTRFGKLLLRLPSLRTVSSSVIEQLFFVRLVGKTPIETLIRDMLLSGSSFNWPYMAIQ
GalR3 antag conf: GalR3 antagonist hit confirmation, cell-based, fluorescence, triplicate | HEK293 GalR3 CNG cAMP biosensor, membrane potential fluorescence; galR3 fused to GalR1 carboxy tail; challenged with forskolin and galanin at EC90 | inhibition, % at 3 µM | shares compounds with GalR3 antagonist | hit rate 59% among 1,600;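 active = inhibition above the primary screen's cutoff, the mean inhibition of all screened compounds plus 3 SD, cut at about 13% in these data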;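 note: 0% = forskolin plus galanin and 100% = forskolin alone with DMSO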
CNG parental: nonspecific cAMP agonists in parental HEK-CNG cells, counter-screen for GalR3 antagonist project, cell-based, fluorescence, high throughput; shares compounds with GalR3 antagonist; hit rate 10% among 1,600; HEK293-CNG parental cells, cAMP membrane potential fluorescence; normalised: DMSO wells 0%, forskolin wells 100%; AID 652268, 2013; activation, % at 3 µM; in the data active = activation above about 1.3%
Starred values were filed as active, the others as inactive; · = no result given; ! = a repeat was not active.

SMILES | NCOA1 inh | SRC2 inh | GalR3 antagonist | NR5A2 inv ag | SRC3 inh | COUP-TFII inh | GalR3 antag conf | CNG parental
CCCCC(C(=O)O)C(C)CC(=O)Nc1ccn(-c2ccccc2)n1 (stereo not drawn) | -2.3 | 1.7 | -4.0 | -5.3 | -3.7 | -4.1 | · | ·
CCCCCCCCCCCCCCCCn1cc[n+](CC(C)=O)c1 | 6.5 | · | · | 24.4 | 7.7 | · | · | ·
COc1cc(OC)c2cc[nH]c2c1 | 10.2 | 18.7 | 17.7* | 2.3 | 8.2 | -6.6 | 4.6 | 0.3
CCOc1ccc(OCCC(=O)OCC(=O)N2CCN(S(=O)(=O)c3ccc(C)cc3)CC2)cc1 | -18.1 | 6.0 | -0.7 | 0.7 | -5.7 | -10.9 | · | ·
O=C(N/N=C/c1ccc([N+](=O)[O-])s1)c1ccncc1 | -3.3 | · | · | 44.4 | 26.1 | · | · | ·
Cc1cccn2c(=O)nc(SCC(=O)Nc3cccc4ccccc34)nc12 | 5.9 | -5.8 | 1.9 | 12.5 | 7.5 | -2.7 | · | ·
CCOC(=O)c1sc2ncnc(N3CCN(C(=O)OCC)CC3)c2c1C | -3.6 | 17.7 | 14.8* | -19.0 | -2.7 | 9.6 | 21.4* | 0.5
O=C1OCc2ccc(NC(=O)c3sccc3Cl)cc21 | 5.2 | 14.2 | 15.1* | 0.7 | 4.3 | -6.7 | 6.8 | 0.1
COc1ccc(CNC(=O)c2cnn3c(C(F)F)cc(C)nc23)cc1OC | -1.5 | -5.0 | 14.6* | 16.0 | 13.3 | 26.2 | 20.3* | 0.2
COCCn1c(=O)[nH]c(=O)c2c1nc(-c1cc(Br)c3c(c1)OCO3)n2Cc1ccccc1 | -7.4 | -28.9 | 15.1* | 3.5 | 2.4 | -10.8 | 16.1* | 0.3
Cc1ccc(-c2nn3c(C)nnc3c3ccccc23)cc1S(=O)(=O)NC(C)c1ccccc1 (stereo not drawn) | -5.6 | -6.2 | 15.1* | 21.1 | 21.4 | -28.6 | 22.9* | 0.9
Cc1ccc(C(=O)N2CCCC(CCC(=O)N3CCN(c4ccccn4)CC3)C2)cn1 (stereo not drawn) | 0.7 | 1.6 | 12.7* | -14.7 | 7.5 | 9.1 | 8.3 | -0.2
COc1ccc(-c2cc(C(F)(F)F)nc(S(C)(=O)=O)n2)cc1 | -30.7 | -11.8 | 31.8* | -15.2 | -21.9 | -51.3 | 13.4* | 1.1
Cc1cccc(NC2=C/C(=N/S(=O)(=O)c3cccs3)c3ccccc3C2=O)c1 | -4.4 | 11.3 | -3.0 | 8.1 | -16.0 | -0.7 | · | ·
Oc1cc2c(c(Cl)c1O)CCNCC2c1ccccc1 (stereo not drawn) | -9.7 | -36.3 | 25.9* | 3.2 | -23.3 | -29.0 | 32.1* | 0.7
Cc1ccc(OC(=O)C(F)(F)F)c2c1NCCC2 | -32.9 | 13.3 | 0.9 | -4.4 | 14.4 | -6.2 | · | ·
COc1ccc(-c2noc(CCC(=O)NCCCN3CCC(Cc4ccccc4)CC3)n2)cc1 | 11.6 | 39.3 | 76.3* | 24.8 | 36.5 | 34.2 | -2.8 | 6.1*
CCCCn1c(-c2nonc2NC(=O)c2ccccc2Cl)nc2ccccc21 | 2.6 | -0.2 | 19.4* | 7.7 | -51.8 | -4.4 | -0.4 | 0.2
CC1(C)CC(N2CCN(c3ccccc3)CC2)=CC(=[N+]2CCCC2)C1 | 29.1 | 16.7 | -0.5 | 62.0 | 56.8 | 32.7 | · | ·
Cc1cc(N2CCN(C)CC2)nc2ccc(NC(=O)CCC(=O)NCCC(C)C)cc12 | 6.9 | -12.3 | -2.9 | -12.9 | 6.5 | -6.2 | · | ·
C=C(C)[C@@H]1CC=C(CN2CCC(N3CCC(C(=O)N4CCCC4)CC3)CC2)CC1 | -4.4 | -6.0 | 19.5* | 2.0 | 17.4 | 32.7 | 2.8 | 4.4*
Cc1ccc(C(=O)N2CCCC(CCC(=O)N3CCN(c4ccccn4)CC3)C2)cc1C (stereo not drawn) | 0.2 | 4.7 | -6.4 | -2.9 | 20.0 | 31.5 | · | ·
CCO[C@@H]1OC(C(N)=O)=C[C@H](c2ccc(C(F)(F)F)cc2)[C@H]1CCCO | -2.0 | -14.5 | 16.1* | -12.3 | -5.2 | -17.6 | 5.2 | 0.1
C=C(C(=O)c1ccccc1)C(C)CC(=O)c1ccccc1 (stereo not drawn) | 0.8 | 36.1 | -2.5 | -3.1 | 32.4 | -10.4 | · | ·
COc1ccc(C)cc1NC(=S)NNC(=O)c1c(Br)cnn1C | -2.6 | 25.7 | -1.1 | 2.6 | 2.5 | 8.5 | · | ·
SMILES | NCOA1 inh | SRC2 inh | GalR3 antagonist | NR5A2 inv ag | SRC3 inh | COUP-TFII inh | GalR3 antag conf | CNG parental
O=C(C(=O)N1CCC(Cc2ccccc2)CC1)c1ccccc1 | · | 1.1 | 15.6*! | -4.4 | · | 5.5 | -1.7 | -0.2
COc1ccc(-n2c(SCc3ccc([N+](=O)[O-])cc3)nnc2-c2ccc(C)cc2)cc1 | -8.9 | 14.3 | 49.8* | -11.2 | 11.7 | 2.4 | 10.6 | 0.7
NS(=O)(=O)c1ccc(Oc2ccc(S(N)(=O)=O)cc2)cc1 | 2.9 | 7.5 | -3.7 | -5.6 | -7.9 | 8.1 | · | ·
ON1C2CCCCC2N(O)C1c1c(F)c(F)c(F)c(F)c1F (stereo not drawn) | -5.0 | 7.2 | 0.6 | 1.8 | 0.6 | 3.2 | · | ·
CC(=O)N1CCCc2cc(S(=O)(=O)N3CCCC(C(=O)N4CCN(c5cc(C)ccc5C)CC4)C3)ccc21 (stereo not drawn) | 20.7 | 17.1 | -2.8 | 0.2 | 21.6 | 34.2 | · | ·
Cc1ccc(C(=O)NNC(=S)NC(=O)COc2ccccc2)cc1 | -13.4 | -12.9 | -1.6 | -15.1 | -5.5 | -3.5 | · | ·
O=C(CCc1nc2sc3c(c2c(=O)[nH]1)CCCC3)Nc1ccccc1Cl | -1.6 | 6.7 | -3.0 | 4.2 | 0.0 | -4.6 | · | ·
Cc1cnc(C=NNC(N)=S)c2cccc(N)c12 | -4.0 | -3.2 | -6.2 | 0.6 | -4.6 | -7.4 | · | ·
Cc1ccc(S(=O)(=O)N2CCN(C(=O)COC(=O)CCOc3ccc(C(C)(C)C)cc3)CC2)cc1 | 9.8 | -30.0 | 20.4* | -9.3 | -12.9 | -19.2 | 19.9* | -0.6
